Among the data in PubChem BioAssay (Tox21) are Potency values, retold here.

Where “and” joins values, the source holds several entries; their conditions need not be identical. Equal entries are not always repeated. Records with an inconclusive call do not appear. Entries that show only a call come without a potency. Where a structure was tested more than once in an assay, its records may differ in their call. Calls of active or inactive are those of the source. Calls come from the whole dose curve; as a rule, active = well fitted curve in the direction sought with a large enough effect in the repeat runs; inconclusive = weak or mixed curves; inactive = no such curve, though single readings can be large; an effect the other way counts as inactive or inconclusive.
Potency is the fitted concentration of half-maximal effect.

A short description of the first experiment: A CellTox Green Cytotoxicity Assay to monitor cytotoxicity in HEK293 cells - 16 hour (AID 1224888). Note: nearly all actives have a fitted effect of over 35% in size. As to conditions: CellTox Green fluorescence; series mostly up to 76.8 µM. The gist of the method:
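Cells (HEK293, 600/well) and dye reagent are dispensed together. After 5 h at 37 C, 23 nL compound is pinned in. Plates stay at 37 C for 40 h with fluorescence read at 0h, 8h, 16h, 24h, 32h and 40h.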
Take `CC(C)=CC1C(C(=O)OCc2cccc(Oc3ccccc3)c2)C1(C)C` (stereo unspecified): the Potency result is “inactive”.
Still for that read-out and setting: with `CNC(=O)Oc1cccc2c1OC(C)(C)C2` the entry was “inactive”; with `CN(C)c1ccccc1`, “inactive”.
On the same count and under the same terms, under `Cc1ccc([N+](=O)[O-])cc1` stands “inactive”; under `CSc1nc(NC(C)C)nc(NC(C)C)n1`, “inactive”.
On the same count and under the same terms, with `CNC(=O)CSP(=S)(OC)OC` the entry was “inactive”.
Turning to `CCCCCCCCCc1ccc(O)cc1`, the Potency result is “inactive”.
On the same count and under the same terms, under `C[N+](C)(C)CC(=O)O` stands “inactive”.
Consider `CS(=O)(=O)NC(=O)c1cc(Oc2ccc(C(F)(F)F)cc2Cl)ccc1[N+](=O)[O-]`, for which the Potency entry was “inactive”.
For the compound `NC(=O)CN1CCCC1=O`, the Potency result is “inactive”.
The same measure, in the same setting: with `CC1(C)C(C(=O)OC(C#N)c2cccc(Oc3ccccc3)c2)C1(C)C` (stereo unspecified) the entry was “inactive”; with `O=P(OCCCl)(OCCCl)OCCCl`, “inactive”.
Same read-out and setting: with `OCCOCCO` the entry was “inactive”.
Turning to `O=C(O)c1nn(Cc2ccc(Cl)cc2Cl)c2ccccc12`, the Potency entry is “inactive”.
In the case of `O=C1CCCO1`, the Potency entry was “inactive”.
The same measure, in the same setting: with `CC(C)(C#N)N=NC(C)(C)C#N` the entry was “inactive”.
Still for that read-out and setting: under `CCOP(=S)(OCC)SCn1c(=O)oc2cc(Cl)ccc21` stands “inactive”.
Same read-out and setting: with `ClC(Cl)(Cl)Br` the entry was “inactive”; with `CCCCOC(=O)COC(=O)c1ccccc1C(=O)OCCCC`, “inactive”.
For the compound `Nc1ccc2ccccc2c1`, the Potency result was “inactive”.
As for `Cn1c(-c2ccccc2)cc(-c2ccccc2)[n+]1C`, the Potency entry was “inactive”.
The same measure, in the same setting: with `ClCC(Cl)CCl` the entry was “inactive”; with `CCOP(=O)(OCC)OCC`, “inactive”; with `CC(C)(c1ccccc1)c1ccc(O)cc1`, 24.3 µM (active) and 43.6 µM (active).
`N#Cc1nn(-c2c(Cl)cc(C(F)(F)F)cc2Cl)c(N)c1S(=O)C(F)(F)F` (stereo unspecified): the Potency entry was “inactive”.
For the compound `COc1ccc(CO)cc1`, the Potency entry is “inactive”.
Same read-out and setting: with `ClCc1ccccn1` the entry was “inactive”; with `CC(C)=CC1C(C(=O)OCN2C(=O)C3=C(CCCC3)C2=O)C1(C)C` (stereo unspecified), “inactive”.
Still for that read-out and setting: under `COP(=S)(OC)Oc1ccc(S(=O)(=O)N(C)C)cc1` stands “inactive”.
As for `N#CCCCCC#N`, the Potency entry was “inactive”.
On the same count and under the same terms, with `COC(=O)Nc1nc2ccccc2[nH]1` the entry was “inactive”; with `C[C@]12CC[C@H]3[C@@H](CCC4=CC(=O)CC[C@@H]43)[C@@H]1CC[C@@H]2O`, “inactive”; with `O=[N+]([O-])c1ccc(Cl)c([N+](=O)[O-])c1`, “inactive”.
The same measure, in the same setting: under `CCC(=O)Nc1ccc(Cl)c(Cl)c1` stands “inactive”; under `Oc1ccc(Cl)cc1Cl`, “inactive”.

A further experiment is described as follows: qHTS RealTime-Glo MT Cell Viability Assay in HepG2 cells - 0 hour (AID 1224889). Note: nearly all actives have a fitted effect of over 50% in size. To be noted: RealTime-Glo luminescence; series mostly up to 76.8 µM. The gist of the method: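 qHTS, HepG2, 600 cells/well, RealTime-Glo (NanoLuc + prosubstrate) added with cells; 5 h preincubation; DMSO compound addition; 37 C; luminescence at 0/8/16/24/32/40 h.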
A general note: Quantitative high-throughput screening tests each substance at several concentrations.
Turning to `CC(C)=CC1C(C(=O)OCc2cccc(Oc3ccccc3)c2)C1(C)C` (stereo unspecified), the Potency entry was “inactive”.
Still for that read-out and setting: under `CNC(=O)Oc1cccc2c1OC(C)(C)C2` stands “inactive”.
Consider `CN(C)c1ccccc1`, for which the Potency result is “inactive”.
`Cc1ccc([N+](=O)[O-])cc1`: the Potency result is “inactive”.
Consider `CSc1nc(NC(C)C)nc(NC(C)C)n1`, for which the Potency entry was “inactive”.
Same read-out and setting: with `CNC(=O)CSP(=S)(OC)OC` the entry was “inactive”; with `CCCCCCCCCc1ccc(O)cc1`, “inactive”; with `C[N+](C)(C)CC(=O)O`, “inactive”.
The same measure, in the same setting: under `Oc1ccc(Cl)cc1Cc1ccccc1` stands “inactive”; under `CS(=O)(=O)NC(=O)c1cc(Oc2ccc(C(F)(F)F)cc2Cl)ccc1[N+](=O)[O-]`, “inactive”.
On the same count and under the same terms, under `NC(=O)CN1CCCC1=O` stands “inactive”; under `CC1(C)C(C(=O)OC(C#N)c2cccc(Oc3ccccc3)c2)C1(C)C` (stereo unspecified), “inactive”.
Turning to `O=P(OCCCl)(OCCCl)OCCCl`, the Potency entry was “inactive”.
As to `OCCOCCO`, the Potency entry is “inactive”.
Still for that read-out and setting: with `O=C(O)c1nn(Cc2ccc(Cl)cc2Cl)c2ccccc12` the entry was “inactive”; with `O=C1CCCO1`, “inactive”; with `CC(C)(C#N)N=NC(C)(C)C#N`, “inactive”.
Still for that read-out and setting: under `CCOP(=S)(OCC)SCn1c(=O)oc2cc(Cl)ccc21` stands “inactive”; under `CCCCCCCCCC(CC)c1ccc(S(=O)(=O)O)cc1` (stereo unspecified), “inactive”; under `ClC(Cl)(Cl)Br`, “inactive”.
On the same count and under the same terms, with `CCCCOC(=O)COC(=O)c1ccccc1C(=O)OCCCC` the entry was “inactive”; with `Nc1ccc2ccccc2c1`, “inactive”; with `Cn1c(-c2ccccc2)cc(-c2ccccc2)[n+]1C`, “inactive”.
For `ClCC(Cl)CCl`, the Potency entry is “inactive”.
On the same count and under the same terms, under `CCOP(=O)(OCC)OCC` stands “inactive”; under `C[C@]12CCC(=O)C=C1CC[C@@H]1[C@@H]2CC[C@@]2(C)[C@H]1CC[C@]2(C)O`, 14.3 µM (active) and 9.52 µM (active).
Same read-out and setting: under `CC(C)(c1ccccc1)c1ccc(O)cc1` stands “inactive”; under `N#Cc1nn(-c2c(Cl)cc(C(F)(F)F)cc2Cl)c(N)c1S(=O)C(F)(F)F` (stereo unspecified), “inactive”; under `COc1ccc(CO)cc1`, “inactive”.
Still for that read-out and setting: under `ClCc1ccccn1` stands “inactive”.
Turning to `CC(C)=CC1C(C(=O)OCN2C(=O)C3=C(CCCC3)C2=O)C1(C)C` (stereo unspecified), the Potency result was “inactive”.
The same measure, in the same setting: with `COP(=S)(OC)Oc1ccc(S(=O)(=O)N(C)C)cc1` the entry was “inactive”; with `N#CCCCCC#N`, “inactive”; with `COC(=O)Nc1nc2ccccc2[nH]1`, “inactive”.
On the same count and under the same terms, with `C[C@]12CC[C@H]3[C@@H](CCC4=CC(=O)CC[C@@H]43)[C@@H]1CC[C@@H]2O` the entry was “inactive”; with `O=[N+]([O-])c1ccc(Cl)c([N+](=O)[O-])c1`, “inactive”; with `CCC(=O)Nc1ccc(Cl)c(Cl)c1`, “inactive”.
Same read-out and setting: under `Oc1ccc(Cl)cc1Cl` stands “inactive”.

The nature of a further experiment: A CellTox Green Cytotoxicity Assay to monitor cytotoxicity in HepG2 cells - 8 hour (AID 1224890). Note: nearly all actives have a fitted effect of over 45% in size. As to conditions: CellTox Green fluorescence; series mostly up to 76.8 µM. The gist of the method: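 Cells and non-lytic dye reagent are dispensed together (600 HepG2 cells/well) and incubated 5 h before DMSO compound transfer. Kinetic fluorescence is then recorded in the same wells during 40 h at 37 C.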
`CC(C)=CC1C(C(=O)OCc2cccc(Oc3ccccc3)c2)C1(C)C` (stereo unspecified): the Potency result is “inactive”.
The same measure, in the same setting: under `CNC(=O)Oc1cccc2c1OC(C)(C)C2` stands “inactive”; under `CN(C)c1ccccc1`, “inactive”.
Turning to `Cc1ccc([N+](=O)[O-])cc1`, the Potency result was “inactive”.
On the same count and under the same terms, under `CSc1nc(NC(C)C)nc(NC(C)C)n1` stands “inactive”.
The same measure, in the same setting: with `CNC(=O)CSP(=S)(OC)OC` the entry was “inactive”; with `CCCCCCCCCc1ccc(O)cc1`, “inactive”; with `C[N+](C)(C)CC(=O)O`, “inactive”.
Same read-out and setting: under `Oc1ccc(Cl)cc1Cc1ccccc1` stands “inactive and 31.3 µM (active)”; under `CS(=O)(=O)NC(=O)c1cc(Oc2ccc(C(F)(F)F)cc2Cl)ccc1[N+](=O)[O-]`, “inactive”; under `NC(=O)CN1CCCC1=O`, “inactive”.
Regarding `CC1(C)C(C(=O)OC(C#N)c2cccc(Oc3ccccc3)c2)C1(C)C` (stereo unspecified), the Potency entry is “inactive”.
On the same count and under the same terms, under `O=P(OCCCl)(OCCCl)OCCCl` stands “inactive”; under `OCCOCCO`, “inactive”.
Regarding `O=C(O)c1nn(Cc2ccc(Cl)cc2Cl)c2ccccc12`, the Potency result was “inactive and 95.2 nM (active)”.
On the same count and under the same terms, under `O=C1CCCO1` stands “inactive”.
On the same count and under the same terms, with `CC(C)(C#N)N=NC(C)(C)C#N` the entry was “inactive”.
`CCOP(=S)(OCC)SCn1c(=O)oc2cc(Cl)ccc21`: the Potency entry is “inactive”.
Same read-out and setting: with `CCCCCCCCCC(CC)c1ccc(S(=O)(=O)O)cc1` (stereo unspecified) the entry was “inactive and 34.7 µM (active)”; with `ClC(Cl)(Cl)Br`, “inactive”; with `CCCCOC(=O)COC(=O)c1ccccc1C(=O)OCCCC`, “inactive”.
On the same count and under the same terms, with `Nc1ccc2ccccc2c1` the entry was “inactive”.
The same measure, in the same setting: under `Cn1c(-c2ccccc2)cc(-c2ccccc2)[n+]1C` stands “inactive”; under `ClCC(Cl)CCl`, “inactive”; under `CCOP(=O)(OCC)OCC`, “inactive”.
`C[C@]12CCC(=O)C=C1CC[C@@H]1[C@@H]2CC[C@@]2(C)[C@H]1CC[C@]2(C)O`: the Potency is 22.1 µM (active) and inactive.
The same measure, in the same setting: with `CC(C)(c1ccccc1)c1ccc(O)cc1` the entry was “inactive and 43.6 µM (active)”; with `N#Cc1nn(-c2c(Cl)cc(C(F)(F)F)cc2Cl)c(N)c1S(=O)C(F)(F)F` (stereo unspecified), “inactive”.
On the same count and under the same terms, under `COc1ccc(CO)cc1` stands “inactive”; under `ClCc1ccccn1`, “inactive”; under `CC(C)=CC1C(C(=O)OCN2C(=O)C3=C(CCCC3)C2=O)C1(C)C` (stereo unspecified), “inactive”.
The same measure, in the same setting: under `COP(=S)(OC)Oc1ccc(S(=O)(=O)N(C)C)cc1` stands “inactive”; under `N#CCCCCC#N`, “inactive”; under `COC(=O)Nc1nc2ccccc2[nH]1`, “inactive”.
Consider `C[C@]12CC[C@H]3[C@@H](CCC4=CC(=O)CC[C@@H]43)[C@@H]1CC[C@@H]2O`, for which the Potency entry was “inactive”.
Same read-out and setting: under `O=[N+]([O-])c1ccc(Cl)c([N+](=O)[O-])c1` stands 61.7 µM (active); under `CCC(=O)Nc1ccc(Cl)c(Cl)c1`, “inactive”; under `Oc1ccc(Cl)cc1Cl`, “inactive”.
